Measured values published in PubChem BioAssay (NCATS).
Inconclusive results are not listed. A call without a number means that no potency is given here. A number with no mark means an inactive call. Activity calls are given as the source filed them. Calls follow the shape of the dose curve; as a rule, active = well fitted cell-killing curve with a large enough effect; inconclusive = small, poorly fitted or top-dose-only effect, or effect the other way; inactive = flat fitted curve, though single readings scatter.

System: CASKI
Test: Primary qHTS to identify gynecologic anti-cancer compounds using libraries of approved drugs and bioactive compounds (AID 1345084); also: nearly all actives have a fitted effect of over 55% in size
Conditions: Gynecologic cancer cell panel viability, ATPlite luminescence, 48 h; series mostly up to 57.5 µM
Outline: (§1)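 Cytotoxicity screen measuring ATP content by luciferase luminescence. Each compound is applied at five concentrations for 48 h at 37 C with 5% CO2.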
Potency is read from the fitted curve at half-maximal effect.

| SMILES | Potency | activity change, negative = cytotoxicity |
| --- | --- | --- |
| CC1(C)CCCC2(C)C1CC=C1C(=O)OC(O)C12O (configuration not stated) | inactive | – |
| CCOc1ccc(S(=O)(=O)n2c(C)nc3ccccc32)cc1 | inactive | – |
| CC(C)[C@H]1CC[C@@]2(O)COC(=O)[C@H]2[C@@H]1/C=C(\CO)C(=O)O | inactive | – |
| CC(O)CO[C@@H]1O[C@H](CO)[C@@H](O)[C@H](O)[C@H]1O (some centres not stated) | inactive | – |
| CC1(C=O)CC[C@]2(C(=O)O[C@@H]3O[C@H](CO)[C@@H](O)[C@H](O)[C@H]3O)CC[C@]3(C)C(=CCC4[C@@]5(C)C[C@H](O)[C@H](O[C@@H]6OC[C@@H](O)[C@H](O)[C@H]6O)[C@@](C)(CO)C5CC[C@]43C)C2C1 (some centres not stated) | – | 0.835% [at 11.6 µM] |
| COC1C(CO)OC(n2cnc3c(=O)[nH]cnc32)C1O (configuration not stated) | inactive | – |
| Cc1csc(NC(=O)c2ccc(COc3cccc(Cl)c3)o2)n1 | inactive | – |
| CC[C@@](C)(Nc1ccnc(-c2c[nH]c3ncccc23)n1)C(=O)NCC(F)(F)F | inactive | – |

System: Es-2
Test: as above
Conditions: Gynecologic cancer cell panel viability, ATPlite luminescence, 48 h; series mostly up to 57.5 µM
Outline: as §1

| SMILES | Potency | activity change, negative = cytotoxicity |
| --- | --- | --- |
| COc1ccc(-c2nc(-c3ccc(-c4cccc(Cl)c4)o3)[nH]c2-c2ccc(OC)cc2)cc1 | inactive | – |
| CC(=O)c1c(O)cc(O[C@@H]2O[C@H](CO)[C@@H](O)[C@H](O)[C@H]2O)cc1O | inactive | – |
| C=C1C(O)C(O)C2(CC3C(C)=CCC4C(C)(CO)CCCC34C)OC2C1O (configuration not stated) | inactive | – |
| O=C1NC(Cc2c[nH]c3ccccc23)C(=O)NC1Cc1c[nH]c2ccccc12 (configuration not stated) | inactive | – |
| CC1CCC2(C=O)C(CO)=CCCC2C1(C)CC(=O)O (configuration not stated) | inactive | – |
| COc1cc(C)c(C(=O)O[C@H]2[C@@H](OC(C)=O)[C@H](n3ccc(=O)[nH]c3=O)O[C@@H]2CO)c(OC)c1 | inactive | – |
| COC(=O)C1=CO[C@@H](O[C@@H]2O[C@H](CO)[C@@H](O)[C@H](O)[C@H]2O)[C@@H]2[C@@](C)(O)[C@@H](OC(=O)/C=C/c3ccc(O)cc3)C[C@]12O | inactive | – |
| C[C@@H]([C@@H](O)c1ccc(O)cc1)N1CCC(O)(c2ccccc2)CC1 | inactive | – |
| N#C[C@@H]1C[C@H](F)CN1C(=O)CNC1[C@H]2CN(C(=O)c3ccc(F)cc3)C[C@@H]12 (some centres not stated) | inactive | – |
| C=C1CCC2C(C)(C(=O)OC)CCCC2(C)C1CCC(C)CC(=O)O (configuration not stated) | inactive | – |
| C[C@@H]1C(=O)O[C@H]2C[C@]34[C@H]5C[C@@H](C(C)(C)C)[C@]36[C@@H](OC(=O)[C@H]6O)O[C@]4(C(=O)O5)[C@]21O | inactive | – |
| COC(=O)C1=COC(O[C@@H]2O[C@H](CO)[C@@H](O)[C@H](O)[C@H]2O)[C@H]2[C@@H]1[C@H](OC(=O)CCc1ccc(O)cc1)C[C@]2(C)O (some centres not stated) | inactive | – |
| CC(=O)OC[C@H]1O[C@H](O[C@]2(CO)O[C@H](CO)[C@@H](OC(=O)/C=C/c3ccccc3)[C@@H]2O)[C@H](O)[C@@H](O)[C@@H]1O | inactive | – |
| C=C(C)C1CC[C@]2(C(=O)O)CC[C@]3(C(=O)O)[C@H](CCC4[C@@]5(C)CC[C@H](O)C(C)(C)C5CC[C@]43C)C12 (some centres not stated) | inactive | – |
| COc1cc(/C=C/C(=O)O[C@H]2[C@H](O)[C@@H](CO)O[C@@]2(CO)O[C@H]2O[C@H](CO)[C@@H](O)[C@H](O)[C@H]2O)ccc1O | inactive | – |
| CC1(C(=O)O)CCCC2(C)C3CCC4CC3(CCC12)CC4=O (configuration not stated) | inactive | – |
| C/C=C/C(O)C1OC(=O)CC1Nc1ccc(C(=O)O)cc1 (configuration not stated) | inactive | – |
| C=C(CO[C@@H]1O[C@H](CO[C@@H]2OC[C@](O)(CO)[C@H]2O)[C@@H](O)[C@H](O)[C@H]1O)C1Cc2cc(C(C)=O)ccc2O1 (some centres not stated) | inactive | – |
| COc1ccc([C@@]2(O)c3c(ccc4c3OC(C)(CCC=C(C)C)C=C4)NC(=O)[C@@H]2OC)cc1 (some centres not stated) | inactive | – |
| C=C1C[C@]23C[C@H]1[C@@H](O)C[C@H]2[C@@]12C=C[C@H](O)[C@@](C)(C(=O)O1)[C@H]2[C@@H]3C(=O)O | inactive | – |

| SMILES | Potency | activity change, negative = cytotoxicity |
| --- | --- | --- |
| C=C1C(=O)O[C@@H]2C[C@H](C)[C@@]3(O)C=C(C(C)=O)[C@]4(CC3C[C@H]12)C(=O)O[C@H]1C[C@@H](C)C(CCC(C)=O)=CC[C@H]14 (some centres not stated) | inactive | – |
| CCC(C)C(=O)OC1CC(C)C=C2C=CC(C)C(CCC(O)CC(O)CC(=O)O)C21 (configuration not stated) | inactive | – |
| OC[C@H]1O[C@@H](OCCc2ccccc2)[C@H](O[C@@H]2OC[C@](O)(CO)[C@H]2O)[C@@H](O)[C@@H]1O | inactive | – |
| CC1=C(C(=O)O)/C(=C\CO[C@@H]2O[C@H](CO)[C@@H](O)[C@H](O)[C@H]2O)C(OC(=O)/C=C\c2ccc(O)cc2)C1 (some centres not stated) | inactive | – |
| CC1(C)CCCC2(C)C1C(O)C=C(CO)C2(O)CO (configuration not stated) | inactive | – |
| C/C=C(\C)C(=O)OCC1OC(OC2OC(COC(=O)/C(C)=C/C)C(OC3OC(CO)C(OC(=O)/C(C)=C/C)C(OC(=O)/C(C)=C/C)C3O)C(O)C2O)C(O)C(O)C1OC1OC(CO)C(OC(=O)/C(C)=C/C)C(OC(=O)/C(C)=C/C)C1O (configuration not stated) | – | 9.5% [at 11.6 µM] |
| COc1c2c(c(C)c3c1C(=O)OC3)O[C@@]1(C)CCC3(C(C)(C)O)OC(=O)CC[C@]3(C)[C@H]1C2 (some centres not stated) | inactive | – |
| COc1ccc(C[C@H](N)C(=O)N[C@@H]2[C@H](O)[C@H](n3cnc4c(N(C)C)ncnc43)O[C@@H]2CO)cc1 | 2.51 µM (active) | – |
| OC1CCC(Nc2ncc3nc(Nc4c(F)cc(F)cc4F)n([C@H]4CCOC4)c3n2)CC1 (some centres not stated) | inactive | – |
| Cn1cc(-c2ccc3nnc(Sc4ccc5nn(C)cc5c4)n3n2)cn1 | inactive | – |
| COc1cc(N)c(Cl)cc1C(=O)NC[C@@H]1CCN2CCC[C@@H]12 | inactive | – |
| CC1(C)CCCC2(C)C1CC=C1C(=O)OC(O)C12O (configuration not stated) | inactive | – |
| CCOc1ccc(S(=O)(=O)n2c(C)nc3ccccc32)cc1 | inactive | – |
| CC(C)[C@H]1CC[C@@]2(O)COC(=O)[C@H]2[C@@H]1/C=C(\CO)C(=O)O | inactive | – |
| CC(O)CO[C@@H]1O[C@H](CO)[C@@H](O)[C@H](O)[C@H]1O (some centres not stated) | inactive | – |
| CC1(C=O)CC[C@]2(C(=O)O[C@@H]3O[C@H](CO)[C@@H](O)[C@H](O)[C@H]3O)CC[C@]3(C)C(=CCC4[C@@]5(C)C[C@H](O)[C@H](O[C@@H]6OC[C@@H](O)[C@H](O)[C@H]6O)[C@@](C)(CO)C5CC[C@]43C)C2C1 (some centres not stated) | – | -7.22% [at 11.6 µM] |
| COC1C(CO)OC(n2cnc3c(=O)[nH]cnc32)C1O (configuration not stated) | inactive | – |
| Cc1csc(NC(=O)c2ccc(COc3cccc(Cl)c3)o2)n1 | inactive | – |
| CC[C@@](C)(Nc1ccnc(-c2c[nH]c3ncccc23)n1)C(=O)NCC(F)(F)F | inactive | – |
